A selection: hits, their analogues and other compounds. The true share with any hit is near 10%.
BAZ2B block = inhibitors of human BAZ2B bromodomain; actives 4.4% (n = 360,000); Potency, µM (highest dose often 114 µM), inactives show at the top dose activity change, negative = inhibition, hits mostly inhibitors; Q9UIF8; AlphaScreen BAZ2B-H3K14Ac peptide displacement; also: % is scaled to controls: 0 for no effect and ±100 for the full control effect; nearly all actives have a fitted effect of over 60% in size
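Multi-concentration screen (max 110 uM) measuring displacement of acetylated histone H3 peptide from BAZ2B by AlphaScreen, using 50 nM protein, 50 nM peptide and 10 ug/mL streptavidin donor plus Ni-chelate acceptor beads.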
JMJD2A Tudor = inhibitors of human JMJD2A Tudor domain | Potency, µM (series often up to 114 µM), without a hit: top-dose activity change, negative = inhibition, most hits filed as inhibitors | AlphaScreen JMJD2A-Tudor / H3K4me3 peptide binding | actives 4.4% (n = 390,000) | O75164; also: % is scaled to controls: 0 for no effect and ±100 for the full control effect; nearly all actives have a fitted effect of over 50% in size
HP1b binding inh = HP1-beta chromodomain-methylated histone interaction inhibition. AID 540317. Potency, µM (top dose mostly 114 µM), inactives show at the highest dose activity change, negative = inhibition, actives largely listed as inhibitors. actives 0.56% (n = 390,000). AlphaScreen HP1-beta / biotin-H3K9me3 peptide binding; also: nearly all actives have a fitted effect of over 70% in size
Target sequence (P83916 whole entry, looked up): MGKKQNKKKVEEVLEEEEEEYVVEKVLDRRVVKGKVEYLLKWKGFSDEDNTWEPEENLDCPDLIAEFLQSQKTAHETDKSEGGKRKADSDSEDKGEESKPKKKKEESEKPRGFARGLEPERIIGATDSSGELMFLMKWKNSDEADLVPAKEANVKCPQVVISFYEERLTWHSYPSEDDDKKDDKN
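AlphaScreen: HP1-beta (50 nM) preformed 30 min with biotin-H3(1-18)K9me3 peptide (50 nM) in PBS pH 7.4, 0.01% Tween-20. Compound added for 30 min at RT, then streptavidin donor/nickel chelate acceptor beads (10 ug/mL) for 30 min.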
G9a block = inhibitors of human histone lysine methyltransferase G9a. actives 8.8% (n = 350,000). Potency, µM (top dose mostly 102 µM), inactives show at the top dose activity, negative = inhibition, actives largely listed as inhibitors. AID 504332. G9a H3K9 monomethylation, AlphaScreen, 2 h; also: % is scaled to controls: 0 for no effect and ±100 for the full control effect; nearly all actives have a fitted effect of over 75% in size
Target sequence (Q96KQ7 913-1193 limits assumed): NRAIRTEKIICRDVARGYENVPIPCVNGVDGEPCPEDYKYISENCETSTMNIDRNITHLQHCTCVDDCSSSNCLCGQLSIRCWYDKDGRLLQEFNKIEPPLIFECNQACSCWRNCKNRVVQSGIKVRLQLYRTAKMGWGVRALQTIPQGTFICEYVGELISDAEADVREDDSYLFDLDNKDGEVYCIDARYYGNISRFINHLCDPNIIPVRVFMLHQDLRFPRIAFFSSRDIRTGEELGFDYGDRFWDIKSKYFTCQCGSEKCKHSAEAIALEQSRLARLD
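Chemiluminescent proximity detection of H3K9 monomethylation, read after 10 min bead incubation in the dark. Reaction: 20 nM G9a, 500 nM biotin-H3K9 peptide, 20 uM SAM cofactor, 2 h, room temperature, following 15 min enzyme-compound preincubation.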
GLS inh = inhibitors of human glutaminase (GLS) | Potency, µM (titrated, usually from 45.5 µM), for inactives: at the highest dose activity change, negative = inhibition, most hits filed as inhibitors | GLS enzymatic activity, qHTS titration | actives 0.21% (n = 410,000); also: % is scaled to controls: 0 for no effect and ±100 for the full control effect
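Read-out is an Amplex red fluorescence increase coupled through glutamate oxidase and HRP, measured before and after 30 min room-temperature incubation. hKGA is in 45 mM KH2PO4 (pH 8.2) with 0.02% Tween-20; glutamine added as 1mM solution.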
Active calls of the source: *; u = inconclusive; x = no result given; ! = a repeat was not active; [ ] = another dose, or the depositor's remark. Calls follow the shape of the dose curve; as a rule, active = well fitted curve in the direction sought with a large enough effect; inconclusive = small, poorly fitted or top-dose-only effect, or another doubt; inactive = no such curve, though single readings can be large; an effect the other way counts as inactive or inconclusive. Potency is read from the fitted curve at half-maximal effect.

SMILES	BAZ2B block	JMJD2A Tudor	HP1b binding inh	G9a block	GLS inh
Cc1cncn1CCc1nc2c3ccccc3nc(SCC(=O)Nc3ccc(F)cc3)n2n1	-27.8%	-19.3%	18.1%	2.0%[59 µM]	-3.9%
CCc1ccccc1N(CC(=O)N1CCN(c2ccccc2)CC1)S(C)(=O)=O	x	79.4µM*	-20.8%	-16.9%[59 µM]	-1.5%
CC1(C)CC(=O)C(N=Nc2ccc(C(F)(F)F)cc2[N+](=O)[O-])=C(O)C1	20µM*	50.1µM*	u	x	6.4%
C=CCn1c(-c2cccc(OCC)c2)n[nH]c1=S	-9.2%	22.4µM*	37.8%	8.91µM*	-11.1%
COc1ccc(-c2nnc(NC(=O)C3=COCCO3)o2)cc1	28.2µM*	-9.7%	15.5%	-24.5%[59 µM]	3.8%
CCNC(=O)C1(C)CCN(C(=O)c2ccccc2C(F)(F)F)C1 (configuration not stated)	x	x	x	x	-3.3%
CC(=O)Nc1ccc(-c2ccc3nnc(C)n3n2)cc1	-5.9%	-13.3%	13.0%	-6.5%	2.6%
Cc1c(C)n(Cc2ccc(F)cc2)c2ccc(C(=O)NCCCN3CCOCC3)cc12	28.2µM*	44.7µM*	u	x	4.0%
CCCC(=O)N1CCc2cc(-c3nc(N)sc3C)ccc21	-6.5%	-17.3%	-26.8%	39.8µM*	4.9%
CC(C)(C)c1ccc2cccc(F)c2n1	x	x	x	x	-7.3%
COc1ccc(/C=C(/C(=O)c2cccs2)N2C=CC=CC2=C(C#N)C#N)cc1	-34.0%	u	-12.0%	8.91µM*	u
CCOc1cc(/C=N\Nc2nc(-c3ccc(C)cc3)c(NC(C)=O)s2)ccc1O	-38.2%	28.2µM*	u	31.6µM*	-3.4%
Cc1ccc(C)c(CN2C(=O)c3ccccc3S(=O)(=O)c3ccc(C(=O)N4CCCCC4)cc32)c1	u	-19.9%	15.7%	-36.4%[59 µM]	3.3%
O=C(Nc1ccccc1[N+](=O)[O-])c1cccnc1Cl	5.8%	-18.1%	21.8%	23.5%[59 µM]	14.4%
COc1ccc(/C=C/C(=O)c2ccc(C)c([N+](=O)[O-])c2)cc1O	u	u	-21.8%	44.7µM*	0.3%
Cn1c(=O)c2c(ncn2CCCC(=N)N2CCOCC2)n(C)c1=O	-2.3%	50.1µM*	-7.9%	5.3%[12.7 µM]	0.5%
Cc1cc(C(=O)NNc2c(Cl)cccc2Cl)no1	-1.9%	9.0%	42.4%	28.2µM*	55.9%
CCOc1ccc(C2C(C(=O)c3ccc(C)o3)=C(O)C(=O)N2CCN2CCOCC2)cc1OC (configuration not stated)	u	28.2µM*	38.7%	17.8µM*	1.7%
COc1cc(-c2cc(C(=O)Nc3ccc(S(N)(=O)=O)cc3)c3ccccc3n2)cc(OC)c1OC	16.4%	-21.2%	21.7%	-47.1%	-4.0%
O=c1c2cc(N3CCOCC3)ccc2[nH]c(=S)n1CCCN1CCCC1	3.2%	79.4µM*	u	u	30.3%
c1ccc2cc(-c3cc4ccccn4c3)ccc2c1	u	u	-25.1%	35.5µM*	-3.1%
S=C(Nc1cccc(Cl)c1)N(CCCN1CCCC1)Cc1cccn1Cc1ccc(Cl)cc1	u	31.6µM*	-18.3%	35.5µM*	0.0%
COc1cc(C2CC(=O)Nc3cc4c(cc32)OCO4)cc(OC)c1O (configuration not stated)	-27.9%	-19.5%	7.8%	u	8.1%
CN(C(=O)c1cccc(NC(=O)Cc2ccc(NC(=O)C3CCCN(C(=O)C4CCC4)C3)cc2)c1)C1CCCCC1 (configuration not stated)	x	-17.1%	35.0%	x	-2.2%
COCCCN1CN(S(=O)(=O)c2ccc(C)cc2C)c2nc3ccccc3nc21	u	-9.4%	31.4%	31.6µM*	-1.6%
SMILES	BAZ2B block	JMJD2A Tudor	HP1b binding inh	G9a block	GLS inh
Cc1ccc(S(=O)(=O)N2C[C@H]3C(=O)C[C@@H](c4ccccc4C)N(S(=O)(=O)c4ccc(C)cc4)[C@H]3C[C@H]2c2ccccc2)cc1	x	x	x	x	19.9%
CCN(C(=O)c1ccc(Cl)cc1[N+](=O)[O-])c1ccccc1C	-37.6%	-18.9%	23.9%	39.8µM*	-8.7%
COc1ccc(-c2csc(NC(=O)CS(=O)(=O)c3ccccc3)n2)cc1	-10.1%	-27.2%	4.4%	44.7µM*	-0.1%
COc1ccc(S(=O)(=O)N2CCC(C(=O)NCc3cccnc3)CC2)cc1OC	26.6%	1.4%	20.2%	13.6%[59 µM]	-4.7%
CCOc1ccc(NC(=O)CC2C(=O)N(c3ccc(C)cc3)C(=O)N2Cc2ccc(OC)cc2)cc1 (configuration not stated)	u	u	11.9%	-33.9%[59 µM]	5.8%
COc1ccc(CCN(C)CCCN2CCc3cc(OC)c(OC)cc3CC2=O)cc1OC	x	x	x	20.8%[59 µM]	21.1%
O=C(CNC(=O)c1ccc(F)cc1)NCc1ccc(S(=O)(=O)N2CCOCC2)cc1	4.0%	-6.9%	19.2%	-9.1%	-7.1%
CCn1c(SCC(=O)Nc2sc3c(c2C#N)CCC(C(C)(C)C)C3)nnc1-c1ccco1 (configuration not stated)	1.6%	-21.1%	7.5%	-32.7%	10.1%
O=C1/C(=C\c2ccc(Br)cc2)SC(=S)N1NS(=O)(=O)c1ccccc1	-9.2%	u	-8.7%	7.9%	3.8%
C/C(=N\N=C1\NC(=O)C(Cc2ccccc2)S1)c1ccccc1 (configuration not stated)	u	63.1µM*	u	u	5.1%
CCCn1c(CNC(=O)c2ccc(F)cc2)nc2ccccc21	0.3%	-1.0%	29.2%	2.8%[59 µM]	7.8%
CC1(C)CC(=O)C(N=Nc2ccc(S(=O)(=O)N3CCOCC3)cc2)=C(O)C1	-15.6%	35.5µM*	3.3%	-17.3%[59 µM]	-8.8%
N#CC1=C(N)Oc2cc(Nc3ccccc3)ccc2C1c1ccncc1 (configuration not stated)	u	79.4µM*	-24.2%	x	18.0%
CC(C)OC(=O)CN1CCN(S(=O)(=O)c2cc(Cl)ccc2Cl)CC1	13.6%	-18.6%	14.1%	-26.2%[12.7 µM]	1.2%
CCCCS(=N)(=O)CC[C@H](N)C(=O)O (some centres not stated)	x	x	x	10µM*!	x
O=C(O)c1cc2c(ccc3ccccc32)oc1=O	-2.4%	x	x	u	x
Cc1nn(C)cc1/C=N\NC(=O)c1ccc2c(c1)c(C)c(C)n2Cc1ccccc1	44.7µM*	56.2µM*	-27.8%	20.4%[12.7 µM]	-3.2%
Cc1ccc(NC(=O)c2cnc(SCC(=O)N3CCOCC3)n(C)c2=O)cc1C	-0.8%	-7.5%	15.8%	-3.2%[59 µM]	-0.9%
CN(C)c1ccc(C(CNS(=O)(=O)c2ccc(F)cc2)N2CCc3ccccc32)cc1 (configuration not stated)	10µM*	20µM*	u	14.1µM*	2.5%
CCOC(=O)Cn1nc(-c2ccccc2)nc1-c1ccccc1	5.8%	5.62µM*	72.7%	27.6%[59 µM]	0.8%

Screening data deposited in PubChem BioAssay by National Center for Advancing Translational Sciences (NCATS).
